# Measured values published in PubChem BioAssay (NCI).
# About 83,000 compounds went through this panel and 20% of them were active in at least one assay; those are over-represented in the sample as a whole.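 Activity criterion: percent growth below 10, measured after cells in 96-well plates were exposed to a single compound concentration for 48 hours.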 Values without a mark were called inactive. Active and inactive are the calls of the source.
# What was measured:
# Test in all cases: NCI-60 one-dose screen, 48 h (100 = growth as untreated, 0 = no growth, -100 = all killed)
# Conditions in all cases: 10 µM unless noted
# [1] = tested on: SK-MEL-2 melanoma
# [2] = tested on: EKVX NSCLC
# [3] = tested on: SN12C renal
# [4] = tested on: UO-31 renal
# [5] = tested on: TK-10 renal
# [6] = tested on: ACHN renal
# [7] = tested on: CAKI-1 renal
# [8] = tested on: A498 renal
# [9] = tested on: CCRF-CEM leukemia
# [10] = tested on: MOLT-4 leukemia
SMILES,growth [1],growth [2],growth [3],growth [4],growth [5],growth [6],growth [7],growth [8],growth [9],growth [10]
O=C(NCCNC(c1ccccc1)C(NCCNC(=O)c1ccccc1)c1ccccc1)c1ccccc1 (stereo not given),45.9%,123%,97.7%,80.3%,97.5%,7.15% (active),61.6%,112%,97.1%,72.2%
COc1ccc(C(=O)Nc2ncc(Cc3ccc(Cl)cc3)s2)cc1,23.9%,36.5%,24.8%,37.4%,58.9%,25.6%,18.4%,-18.5% (active),14.5%,12.3%
Cc1ccc(NC(=O)c2sc3nc(C)c(C(O)c4ccccc4)cc3c2N)cc1 (stereo not given),42.5%,48%,18.9%,41.6%,53%,32.8%,33.8%,-8.03% (active),7.67% (active),18.1%
O=C1NC(=O)C(c2coc3cc(Br)ccc23)=C1c1c[nH]c2ccccc12,34.1%,54%,55%,58%,80.8%,71.3%,39.2%,5.34% (active),29.1%,26%
CSc1ccc2c3c(n(C[C@H](O)CO)c(=O)c2c1)-c1ccccc1C3=O,104%,77.1%,23.1%,19.9%,70.7%,-41% (active),27.9%,52.3%,-4.25% (active),-17.8% (active)
O=c1oc2c(cc1-c1ccccc1)c(=O)[nH]c1ccccc12,107%,91.4%,96.6%,96.6%,99.4%,102%,97.5%,96.9%,101%,99.7%
O=C1Nc2ccccc2/C1=N/N1C(=O)CN(CCCl)C1=O,103%,102%,94.2%,86%,102%,107%,89.1%,95.6%,99.3%,99.9%
Clc1ccc2nn3c4ccccc4c(OCCN4CCOCC4)nc3c2c1,112%,84.3%,87.9%,49.2%,84.8%,70.7%,50.4%,3.87% (active),96.2%,95.3%
N=C(N)c1ccc(-c2ccc(-c3cc(Cl)cc(Cl)c3)s2)s1,83.4%,-12.2% (active),-65.4% (active),-40.2% (active),-26.5% (active),-54.2% (active),2.68% (active),73.6%,-12.4% (active),-41.9% (active)
CCN(CC)CCOc1ccc(C(=O)/C=C\c2ccc(Cl)cc2Cl)cc1,81%,63.5%,43.4%,25%,75.9%,52.7%,55%,70%,7.28% (active),-13.1% (active)
Fc1ccc(/C=C/[C@@H]2C[C@@H](F)CCO2)cc1,110%,97.3%,100%,87%,94.2%,101%,86.8%,109%,86.8%,70.1%
COc1ccc(-c2cc(-c3cn(-c4cccc(Cl)c4)nc3-c3ccc(OC)cc3)on2)cc1,86.8%,98.8%,89%,77.3%,-45.1% (active),101%,93.5%,78.6%,88.1%,77%
COc1ccc2c(O)c(/C=C3\N=Nc4ncccc43)oc2c1C[C@@H]1CCNC[C@H]1F,-17.9% (active),-5.63% (active),-28.2% (active),-14.5% (active),-2.3% (active),-52.7% (active),1.53% (active),-32.1% (active),-17.4% (active),-9.39% (active)
O=C(c1ccc(Br)cc1)C(Br)C(c1ccc(Cl)cc1)C(c1ccccc1)[N+](=O)[O-] (stereo not given),110%,79.9%,101%,79%,103%,102%,88.7%,87.5%,90.3%,89.7%
